In general, inhibition refers to the drop in the measured response relative to a control, in per cent.

Unmarked numbers belong to inactive results. The rule behind the calls is not given here.

For this assay, the target named is Pantothenate synthetase (Mycobacterium tuberculosis (strain ATCC 25618 / H37Rv)) (UniProt P9WIL5). The assay is described as follows: Recombinant Mtb pantothenate synthetase (PanC) inhibitors, coupled enzyme, confirmatory (AID 375).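 Note: 0% = full reaction with vehicle and 100% = no enzyme background.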 Conditions: coupled enzyme assay; at 10 µM, stronger effect = higher value.
Sequence of Pantothenate synthetase (Mycobacterium tuberculosis (strain ATCC 25618 / H37Rv)) (P9WIL5 whole entry, looked up): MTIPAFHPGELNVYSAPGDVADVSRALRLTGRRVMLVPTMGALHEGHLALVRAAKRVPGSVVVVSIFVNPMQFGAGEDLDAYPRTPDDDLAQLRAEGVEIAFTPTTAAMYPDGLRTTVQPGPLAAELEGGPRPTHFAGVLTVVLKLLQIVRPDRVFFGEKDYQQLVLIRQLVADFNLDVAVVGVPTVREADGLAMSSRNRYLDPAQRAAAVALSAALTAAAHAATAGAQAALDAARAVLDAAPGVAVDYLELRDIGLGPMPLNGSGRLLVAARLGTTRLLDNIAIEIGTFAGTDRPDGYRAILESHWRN
`N#Cc1cnc(SCC(=O)Nc2ccccc2C(F)(F)F)nc1N`: the inhibition is 4%.

Consider `COc1ccc(-c2nnc(SCC#N)o2)cc1`, for which the inhibition was 0%.

On to `COCCOC(=O)C1=C(C)NC(C)=C(C(=O)OC(C)C)C1c1cccc([N+](=O)[O-])c1` (stereo not given), for which the inhibition is 0%.

In the case of `COc1ccc(C2=Nn3c(nnc3-c3ccccc3)SC2)cc1OC`, the inhibition was 0%.

Consider `CCC(C)OC(=O)n1ccc(C(=O)Nc2nccs2)n1` (stereo not given), for which the inhibition was 0%.

Turning to `O=C(NCc1ccco1)c1cnc2n(c1=O)CCS2`, the inhibition is 0%.

For the compound `CN=c1sc2ccccc2n1CC(O)COCc1ccco1` (stereo not given), the inhibition is 0%.

Turning to `O=C(NCCc1ccccc1)c1cc(-c2ccco2)on1`, the inhibition is 5%.

In the case of `CCCN(CCC)c1nc2ccccc2n2c(C)nnc12`, the inhibition was 4%.

On to `c1coc(-c2nnc(-c3cccs3)o2)c1`, for which the inhibition is 16%.

Consider `CCC(=O)Nc1ccc(NC(=O)c2ccccn2)cn1`, for which the inhibition was 0%.

On to `CCCC(O)(CCN(C)C)c1ccc(OC)cc1` (stereo not given), for which the inhibition is 0%.

Take `Cn1c(=O)[nH]c(=O)c2c1nc(NCCCn1ccnc1)n2Cc1cccc(Br)c1`: the inhibition was 0%.

`O=C(CSc1nnc(Cc2cccs2)n1Cc1ccco1)Nc1cccc(Cl)c1`: the inhibition is 0%.

Consider `Cc1ccc(N(C)C(=O)N2CCN(c3ccccn3)CC2)cc1`, for which the inhibition is 0%.

Regarding `Cc1cc(C(=O)Nc2ccccc2C#N)n(-c2ccccc2)n1`, the inhibition was 0%.

`CCCn1c(SCC(=O)N2CCN(c3ccccc3)CC2)nc2ccccc2c1=O`: the inhibition is 0%.

As for `CSc1ccccc1N=CC1=C(O)CC(C)(C)CC1=O`, the inhibition is 0%.

Consider `Cc1nn(-c2ccccc2)c2c1C(=O)NC(=O)C(C)(C)C2`, for which the inhibition was 0%.

As to `O=C(NCc1ccco1)C(c1ccco1)N(C(=O)Cn1nnc2ccccc21)c1ccc2c(c1)CCC2` (stereo not given), the inhibition was 0%.

`CCSc1nc2ccccc2n1CC(N)=O`: the inhibition is 4%.

`CCN(CC)c1ccc2c(c1)C(=O)N(C)C2=O`: the inhibition was 7%.

For the compound `CN(C)c1oc(-c2ccccc2F)nc1C#N`, the inhibition was 1%.

`Cn1c(=O)c(=O)n(C)c2cc(S(=O)(=O)N3CCN(c4cccc(C(F)(F)F)c4)CC3)ccc21`: the inhibition is 9%.

As to `Clc1cccc(Nc2c3c(nc4ncnn24)CCC3)c1`, the inhibition was 0%.

On to `CCC(NC(=O)Nc1cc(OC)c(OC)c(OC)c1)(C(F)(F)F)C(F)(F)F`, for which the inhibition was 3%.

Consider `CCOC(=O)N1CCC(NC(=O)Cn2c3c(c(-c4ccccc4Cl)cc2=O)CCC3)CC1`, for which the inhibition was 0%.

In the case of `Cc1nc(SCC(=O)N2CCC(C(N)=O)CC2)n[nH]1`, the inhibition was 0%.

For `CCOc1ccc(NC(=O)c2ccc3c(c2)N(Cc2ccc(F)cc2)C(=O)CS3=O)cc1` (stereo not given), the inhibition is 10%.

In the case of `CC(C)(C)NC(=O)Cn1nnnc1-c1nonc1N`, the inhibition is 4%.

`O=C(c1ccco1)N1CCN(/C(=N/S(=O)(=O)c2cccs2)c2ccccc2Cl)CC1`: the inhibition was 0%.

As for `CC1CCCCC1NC(=O)CN1CCN(Cc2ccccc2Cl)C1=O` (stereo not given), the inhibition was 0%.

`CCCNC(=O)N1CCN(S(=O)(=O)c2ccc(C)c(C)c2)CC1`: the inhibition is 4%.

In the case of `COCCn1nnnc1C(c1ccccc1OC)N1CCc2ccccc2C1` (stereo not given), the inhibition is 0%.

For `O=c1oc2c3c4c(cc2s1)CCCN4CCC3`, the inhibition is 0%.

As for `COc1cccc(NC(=O)CSc2nnc(-c3cc(-c4ccccn4)nc4ccccc34)o2)c1`, the inhibition was 2%.

As to `CCOCCOc1nc2c(c(=O)n(C)c(=O)n2C)n1Cc1ccc(C)cc1`, the inhibition is 0%.

As for `Cc1cccn2cc(-c3ccccc3)nc12`, the inhibition was 0%.

With `CCOc1ccccc1C(=O)NCc1ccc2c(c1)OCO2`, the inhibition is 4%.

`Cn1c(=O)c2ccccc2n(Cc2ccccc2F)c1=O`: the inhibition is 0%.

The record behind these values is PubChem BioAssay.
